Source: PubChem BioAssay (National Center for Advancing Translational Sciences (NCATS))
A selection: hits, their analogues and other compounds. The true share with any hit is near 3.1%.
DRD3 agonist: qHTS of D3 Dopamine Receptor Agonist: qHTS. D3R DiscoveRx beta-arrestin cells, luminescence, 90 min. actives 0.58% (n = 410,000). max activation, %. D(3) dopamine receptor (Homo sapiens), P35462; in the data active = max activation above about 30%
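Agonist mode: compounds and dopamine controls were applied to plated cells for 90 min at 37 degrees C after an overnight attachment at 1500 cells/well. Luminescent read-out followed 30 - 60 minutes at room temperature with DiscoveRx detection reagent.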
uPA generation: qHTS for Inhibitors of Cell Surface uPA Generation; cell surface uPA generation assay, qHTS; Potency, µM (highest dose often 38.3 µM), actives largely listed as inhibitors; actives 0.31% (n = 330,000); active = well fitted inhibition curve with a large enough effect; inconclusive = small, poorly fitted or top-dose-only effect; inactive = no such curve, though single readings can be large or run the other way; tested in mouse RAW 264.7 cells; note: nearly all actives have a fitted effect of over 55% in size
D3 antag: qHTS of D3 Dopamine Receptor Antagonist: qHTS. D(3) dopamine receptor (Homo sapiens), P35462. D3R cells, DiscoveRx beta-arrestin luminescence, antagonist mode; stronger effect = lower value. max response, negative = inhibition, %. actives 2.5% (n = 360,000). AID 652054, 2013; in the data active = max response below about -50%; inconclusive = no clear call, values can overlap the other calls
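Cells expressing the human receptor were seeded at 1500 cells/well, incubated overnight at 37 degrees C in 5% CO2, then exposed to library compounds with dopamine controls for 90 minutes at 37 degrees C before luminescent detection.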
RGS4 inh: Inhibitors of Regulator of G Protein Signaling (RGS) 4: qHTS. Regulator of G-protein signaling 4 (Homo sapiens), P49798. AID 504845, 2011. actives 0.039% (n = 390,000). Potency, µM (titrated, usually from 114 µM), most hits filed as inhibitors. Transcreener GDP fluorescence polarization, RGS4-accelerated GTP hydrolysis; active = well fitted inhibition curve with a large enough effect; inconclusive = small, poorly fitted or top-dose-only effect; inactive = no such curve, though single readings can be large or run the other way; note: nearly all actives have a fitted effect of over 75% in size
Target sequence (P49798 whole entry, looked up): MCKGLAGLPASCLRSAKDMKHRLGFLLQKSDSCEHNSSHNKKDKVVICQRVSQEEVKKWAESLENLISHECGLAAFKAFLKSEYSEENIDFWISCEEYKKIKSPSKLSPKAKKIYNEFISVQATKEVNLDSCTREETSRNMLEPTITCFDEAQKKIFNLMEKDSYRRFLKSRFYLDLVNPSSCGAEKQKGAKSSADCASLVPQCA
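MLSMR compounds (23 nl, pin-transferred) preincubated 10 min at room temperature with a 500nM (2x) first reagent, then RGS4 at 900nM (2x) plus Transcreener GDP mix added; fluorescence polarization (620/688 nm) read before and after 90 min at 30 °C.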
Each line names hits and unclear results; the compound was inactive in the other large screens.

O=C1C=CC(=O)N1Cc1ccccc1	uPA generation 7.9µM, D3 antag -139, RGS4 inh inconclusive
CCOc1ccccc1NC(=O)CN1C(=O)COc2ccc(S(=O)(=O)NC3CCCC3)cc21	none (no result: uPA generation, D3 antag)
Cc1cc(C)c2nc(-c3ccncc3)cc(C(=O)N3CCN(Cc4ccccc4Cl)CC3)c2c1	DRD3 agonist 43
CCN(CCCn1c(=S)[nH]c2ncccc2c1=O)c1ccccc1	none
COc1ccc(-n2nc(C(=O)c3cccs3)cc(-c3nc4ccccc4[nH]3)c2=N)cc1	D3 antag -55.7
CC(C(=O)O)c1cccc(Oc2ccccc2)c1 (configuration not stated)	D3 antag -62
Cc1ccc(C(C)C)c(OCC(O)CN2CCc3ccccc3C2)c1 (configuration not stated)	D3 antag inconclusive
Cc1ccc(-n2ncc3c2CCCC3NC(=O)c2csnn2)cc1C (configuration not stated)	none
O=C(N1CCOCC1)N1c2ccccc2Sc2ccccc21	D3 antag -76.7
CCOC(=O)[C@H]1[C@H]2COc3ccc(Br)cc3[C@@H]2N2C(=O)c3ccc(Cl)cc3NC(=O)[C@@]12C	D3 antag -75
CCOc1cc(/C=C2\N=C(SC)SC2=O)cc([N+](=O)[O-])c1OC(C)=O	none
OC(c1ccc(F)cc1)c1ncc(-c2cccc3ccccc23)[nH]1 (configuration not stated)	none (no result: uPA generation, RGS4 inh)
OCCN1CCN(CCSc2ccccc2)CC1	D3 antag -60.6
O=C(Cc1csc(-c2ccccc2)n1)Nc1ccc(C(F)(F)F)cc1	D3 antag -56
O=C(Nc1cccc(F)c1)c1ccc2oc(=O)n(Cc3ccccc3)c2c1	none (no result: uPA generation, D3 antag)
CCOC(=O)c1ccc(NC(=S)NNC(C)(C)C)cc1	D3 antag -58
COc1cccc(S(=O)(=O)Nc2ccc3c(c2)C(=O)N(C)C[C@H](OC)[C@H](C)CN[C@@H](C)CO3)c1	none (no result: uPA generation, RGS4 inh)
O=C(O)c1ccc(S(=O)(=O)/N=C2\C=C(Nc3ccccc3F)C(=O)c3ccccc32)cc1	D3 antag -106.5
Cc1ccc(N2CCN(CCCCN3C(=O)C4CCCN4C3=O)CC2)cc1 (configuration not stated)	D3 antag -78.0
O=C1Nc2ccccc2Oc2cc(Oc3ccc(Cl)cc3)ccc21	none (no result: uPA generation, D3 antag)
Cc1nc(SCC(=O)N2CCCc3ccccc32)c2oc3ccccc3c2n1	DRD3 agonist 34
Cc1ccc(S(=O)(=O)c2ccc([N+](=O)[O-])cn2)cc1	D3 antag -75
O=C(Cc1ccc(Cl)cc1)N1CCN(c2ccc(F)cc2)CC1	none
CC(C)c1ccc(Nc2c(-c3ccccc3O)nc3cnccn23)cc1	DRD3 agonist 38.2 (no result: uPA generation, D3 antag)
Cc1cccc(-n2c(=O)c3c(c4cc(C)ccc4n3C)n(CC(=O)Nc3ccc(C)c(C)c3)c2=O)c1	none (no result: uPA generation, D3 antag)
COc1ccc(-c2csc(NCCn3c(C)nc4cc(C(F)(F)F)ccc43)n2)cc1	DRD3 agonist 37
Cc1ccc(CNC(=O)CN(c2ccc(Cl)cc2Cl)S(=O)(=O)c2ccccc2)cc1	none (no result: uPA generation, D3 antag)
CCOC(=O)C1CCCN(Cc2ccc(OC)c(OCc3ccccc3)c2)C1 (configuration not stated)	D3 antag -84
COC(=O)CSc1nc(N2CCOCC2)c2c(c1C#N)CC(C)(C)N(C)C2	D3 antag -53
O=C1C2CCCN2C(=O)N1CCCCN1CCN(c2cccc(Cl)c2)CC1 (configuration not stated)	uPA generation 2.8µM, D3 antag -58
CCC(=O)N1CCc2cc(CNC(=O)c3ccc(F)cc3)ccc21	none (no result: uPA generation, D3 antag)
Cc1cn([C@H](C(=O)NCCCCCCCCCCC(=O)N2CCNCC2)[C@@H](C)O)nn1	uPA generation inconclusive, D3 antag -64.4
O=C(NCCN1CCCC1)c1ccc(Br)cc1	D3 antag -77
O=C(CCc1ccccc1)NNC(=S)NCc1ccc(Cl)cc1	none
Cc1ccc(OCCN2CCN(C(=O)CCC(=O)Nc3nnc(C(C)C)s3)CC2)cc1	DRD3 agonist 33
